Assay outcomes from PubChem BioAssay.
Rows were chosen to be rich in hits. Some 3.5% of all compounds tested hit in one or more screens of this group.
FBW7 activator = human FBW7 E3 ligase activation, primary screen. 650,000 tested, 0.13% active. AID 1259310. Q969H0. normalized activity (activation), % at 26.1 µM. AlphaScreen FBW7–phospho-cyclin E peptide binding, activator screen; in the data active means normalized activity above about 1.9%;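 further: purified mutant Fbw7 with reduced substrate affinity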
MITF inh = inhibitors of human MITF | O75030 | 650,000 tested, 0.91% active | AlphaScreen MITF homodimerization, bead proximity signal | inhibition, % at 2.6 µM; in the data active means inhibition above about 50%
Target sequence (O75030 whole entry, looked up): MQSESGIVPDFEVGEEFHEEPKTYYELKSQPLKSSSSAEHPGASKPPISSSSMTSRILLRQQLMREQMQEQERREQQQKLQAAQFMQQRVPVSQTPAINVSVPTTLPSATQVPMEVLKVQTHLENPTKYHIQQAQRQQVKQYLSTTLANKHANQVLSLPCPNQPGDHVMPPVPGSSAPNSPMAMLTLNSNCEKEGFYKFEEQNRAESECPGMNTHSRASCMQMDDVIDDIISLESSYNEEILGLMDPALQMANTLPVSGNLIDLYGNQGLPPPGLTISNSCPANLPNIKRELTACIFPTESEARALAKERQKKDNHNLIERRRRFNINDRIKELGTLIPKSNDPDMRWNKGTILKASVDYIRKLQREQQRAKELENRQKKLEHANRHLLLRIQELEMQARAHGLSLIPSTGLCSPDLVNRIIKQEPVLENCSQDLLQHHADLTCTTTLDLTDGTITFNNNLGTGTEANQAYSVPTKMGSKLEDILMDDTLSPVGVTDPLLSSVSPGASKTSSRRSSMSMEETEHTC
TEAD-YAP block = TEAD-YAP interaction inhibition; AID 1259422; 640,000 tested, 1.4% active; HEK-TIYL cells, TEAD-Gal4/YAP UAS-luciferase luminescence; inhibition, % at 9.12 µM; in the data active means inhibition above about 32%
GPR151 ag = activates the human receptor GPR151. Q8TDV0. 650,000 tested, 1% active. activation, % at 11.2 µM. PathHunter beta-arrestin GPR151 cells, luminescence; in the data active means activation above about 4.9%
GPR151 conf act = human GPR151 activation, confirmation screen; shares compounds with GPR151 ag; activation, % at 11.2 µM; 6,700 tested, under 10 active; GPR151 PathHunter beta-arrestin cells, luminescence, 90 min; % of EA-reagent control over plate median; AID 1508609;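 active means mean percent activation across replicates above the confirmation screen cutoff of 4.91%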
GPR119 counter = counter-screen for GPR151 activators: effect on human GPR119 | AID 1508611 | GPR119 PathHunter beta-arrestin cells, luminescence, 90 min; 0 = compound-well median, 100 = enzyme-acceptor control | activation, % at 11.2 µM | shares compounds with GPR151 ag | 6,700 tested, 0.3% active;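 active means mean percent activation in the counterscreen above 29.09%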;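 further: counterscreen on off-target GPR119 to flag nonselective hits from the GPR151 activator screen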
Of the large screens only hits and unclear results are named; the others gave an inactive call (follow-up assays come after a bar, where shown); ! = not confirmed by another sample.

Cc1cc(=O)[nH]c2nnc(SCC(=O)N3CCCCCC3)n12	GPR151 ag 6.1 | GPR151 conf act inactive | GPR119 counter inactive
CN(C)S(=O)(=O)c1ccc(NC(=O)/C=C/c2ccco2)cc1	GPR151 ag 8.3 | GPR151 conf act inactive | GPR119 counter inactive
CC[C@@H]1NC(=O)[C@H]2CN(C(=O)c3cccc(Cl)c3)CCN2C1=O	GPR151 ag 13 | GPR151 conf act inactive | GPR119 counter inactive
NS(=O)(=O)c1ccc(N/N=C2\CCc3ccccc32)c([N+](=O)[O-])c1	GPR151 ag 7.5 | GPR151 conf act inactive | GPR119 counter inactive
NC(=O)c1c(NC(=O)c2cc3ccccc3oc2=O)sc2c1CCCCCC2	GPR151 ag 28 | GPR151 conf act inactive | GPR119 counter inactive
Cc1cc(OCC(=O)Nc2ccc(F)cc2)ccc1[N+](=O)[O-]	none
Fc1cc(-c2nc(Nc3cccc(Cn4cccn4)c3)ncc2F)cc(N2CCOCC2)c1	none
C=CCSc1nnc2c(n1)OC(C)(C)Nc1ccc(Br)cc1-2	none
COCCNCCCCOc1ccc(Br)cc1Cl	none
Cc1cccc(Cn2c(SCC(C)C)nc3c2c(=O)[nH]c(=O)n3C)c1	GPR151 ag 5.2 | GPR151 conf act inactive | GPR119 counter inactive
Cn1c(=O)[nH]c(=O)c2c1nc(N/N=C/c1cccnc1)n2CC(O)CO (centres undefined)	none
COCCn1c(SCC#N)nnc1-c1cnccn1	none
O=C(c1ccco1)N1CCN(Cc2ccc(Br)cc2)CC1	none
Cc1cccc(OCC(=O)N2CCN(c3nccn3C)CC2)c1	none
CC1c2cccn2CCN1S(=O)(=O)c1c(Cl)cccc1Cl (centres undefined)	none
CS(=O)(=O)N1CCC(Oc2cccc(C(=O)NCCCOc3cccnc3)c2)CC1	GPR151 ag 5.0 | GPR151 conf act inactive | GPR119 counter inactive
Cc1cccc(C2C3=C(CC(C)(C)CC3=O)Nc3c2c(=O)n(C)c(=O)n3C)c1 (centres undefined)	none
C/C(CC(=O)Nc1ccc2c(c1)OCCO2)=N\NC(=O)C(c1ccccc1)c1ccccc1	GPR151 ag 5.1 | GPR151 conf act inactive | GPR119 counter inactive
CCOc1ccc(NS(=O)(=O)c2ccc3c(c2)n(C)c(=O)n3C)cc1	GPR151 ag 15 | GPR151 conf act inactive | GPR119 counter inactive
CC(=O)Nc1ccc(NC(=O)c2ccc(F)cc2)nc1	none
CC(C)N1CCN(Cc2ccc(OCc3ccccc3)cc2)CC1CCO (centres undefined)	none
CCOC(=O)C1CCN(S(=O)(=O)c2cc3[nH]c(=O)c(=O)[nH]c3cc2C)CC1	GPR151 ag 5.2 | GPR151 conf act inactive | GPR119 counter inactive
CCN(CC)C(=S)SC1C(=O)c2cc(Br)cc(Br)c2OC1c1ccccc1 (centres undefined)	none
CCCNc1nc(NCCN2CCOCC2)nc2c1ncn2C1CCCCC1	none
CC(OC(=O)c1ccc(S(=O)(=O)NCc2ccco2)cc1)C(=O)NC(N)=O (centres undefined)	none
Cc1cc(F)ccc1NC(=O)CCNc1c(N2CCCC2)c(=O)c1=O	GPR151 ag 5.0 | GPR151 conf act inactive | GPR119 counter inactive
COc1ccc(C2C(C(C)=O)=C(C)Nc3ncnn32)cc1Br (centres undefined)	none
Cc1ccc(/C(N)=N/OC(=O)CCc2ccccc2)cc1	GPR151 ag 5.0 | GPR151 conf act inactive | GPR119 counter inactive
CCCNC(=O)CSc1nccn1Cc1ccc(F)cc1	GPR151 ag 5.7 | GPR151 conf act inactive | GPR119 counter inactive
Cc1ccc(S(=O)(=O)N2CCOCC2)c([N+](=O)[O-])c1	none
COc1cccc(OC)c1C(=O)NCc1nc(-c2ccc(C)cc2)no1	none
CCOC(=O)/C(N=Nc1ccc([N+](=O)[O-])cc1)=C(\O)CCl	none
O=C(N/C(=C/c1ccc(F)cc1)C(=O)N1CCCCC1)c1ccco1	GPR151 ag 6.6 | GPR151 conf act inactive | GPR119 counter inactive
O=c1[nH]c2ccc(S(=O)(=O)NCc3ccco3)cc2o1	GPR151 ag 6.0 | GPR151 conf act inactive | GPR119 counter inactive
NC(=O)COC(=O)CCN1c2ccccc2Sc2ccccc21	GPR151 ag 9.8 | GPR151 conf act inactive | GPR119 counter inactive
CC(=O)C1=C(C)NC(=S)NC1/C=C/c1ccccc1 (centres undefined)	none
